The values that follow come from PubChem BioAssay AID602393 (Broad Institute, 2012).

In all, about 350,000 compounds went through this assay and about 7,000 (2%) were called active. This excerpt belongs to a sample that is enriched for actives. Values without a mark were called inactive. No stated cut-off is given here; in the data, active means activation above about 40%; inconclusive means no clear call, values can overlap the other calls; inactive means below that.

A short description of the assay: raisers of Bmi1 knock-in reporter signal – mouse ES cells, Bmi1 luciferase knock-in, single point, esBAF inhibitor project, primary screen (AID 602393).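 Further: 0% = median of the plate's neutral control wells and 100% = double that signal; a rise in the Bmi1 reporter signal indicates esBAF inhibition.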 The conditions noted are these: 24 h, at 12.5 µM, stronger effect = higher value, 100% = twice the neutral-well signal.
For the compound `COc1cccc(-c2cc3nc4c(c(N5CCC6(CC5)OCCO6)n3n2)CCCC4)c1`, the reporter increase is 42.7% (active).

Take `Cc1csc(NC(=O)C2=COCCO2)n1`: the reporter increase was 39.3%.

As to `C[C@@H]1CN([C@H](C)CO)C(=O)c2cc(NC(=O)CCCN(C)C)ccc2O[C@@H](C)CCCCO[C@@H]1CN(C)Cc1ccncc1`, the reporter increase was 1.15%.

`CCOC(=O)c1[nH]c2ccc(C)cc2c1N=C(C)N(C)C`: the reporter increase is 1.77%.

Turning to `O=C(c1cccc([N+](=O)[O-])c1)N1CCN(C(=O)c2ccco2)CC1`, the reporter increase was -1.81%.

In the case of `COc1cccc(-c2cnc3c(NC(C)=O)cc(-c4cccc(NC(C)=O)c4)cn23)c1`, the reporter increase was 6.31%.

For the compound `CN(c1ccc(C(=O)NCCC2=CCCCC2)cc1)S(C)(=O)=O`, the reporter increase is -6.11%.

`COc1ccc(C(=O)Nc2sc(C)c(C)c2CN2CCOCC2)cc1`: the reporter increase was 98.6% (active).

In the case of `Cc1cccc(S(=O)(=O)N2C[C@@H]3[C@H](c4ccccc42)[C@H](CO)N3CC2CCOCC2)c1`, the reporter increase was 3.89%.

`O=C(NCCC1CCCCN1S(=O)(=O)c1ccccc1)C(=O)NCC1CCCO1` (centres undefined): the reporter increase was -3.85%.

Turning to `C#CCSc1nnc(-c2sc3ccccc3c2Cl)o1`, the reporter increase is 51% (active).

Regarding `COc1ccc(S(=O)(=O)Nc2ccc3c(c2)C(=O)N([C@@H](C)CO)C[C@@H](C)[C@H](CN(C)Cc2ccc(C(F)(F)F)cc2)OCCCC[C@@H](C)O3)cc1`, the reporter increase was -1.52%.

On to `CCCNC(=O)N(C)C[C@H]1Oc2ncc(C#C[C@@H](C)O)cc2C(=O)N([C@@H](C)CO)C[C@@H]1C`, for which the reporter increase is -6.34%.

Consider `O=C(Cc1ccccc1)Nc1ccc(C(=O)Nc2ccccc2C(=O)O)cc1`, for which the reporter increase was -1.37%.

On to `O=S(=O)(Nc1ccc2cn[nH]c2c1)c1ccccc1`, for which the reporter increase was -0.15%.

As for `Cc1c(C(=O)NCCN2CCOCC2)sc2nc(-c3ccc(F)cc3)cn12`, the reporter increase is 2.29%.

For `CCCNC(=O)N1[C@H](CNC(=O)c2cccc(F)c2)[C@H](c2ccccc2)[C@@H]1CO`, the reporter increase was 3.53%.

`CC=Cc1ccc2n(c1=O)C[C@H]1[C@H](CO)[C@@H](C(=O)NC3CCCC3)N(Cc3ccncc3)[C@@H]21` (mixture of isomers): the reporter increase was -6.02%.

For `COC(=O)c1sccc1N/N=C(\C)c1ccc(F)c(Cl)c1`, the reporter increase is 11.8%.

As for `Cn1c(CNc2nc(-c3ccccc3)cs2)nnc1SCC(=O)c1ccccc1`, the reporter increase was 6.92%.

`N#CCSc1nc(-c2ccccc2)nc2ccc(F)cc12`: the reporter increase is -3.61%.

On to `O=C(/C=C/c1ccco1)NC(=S)N1CCCCC1`, for which the reporter increase is 11.3%.

As for `O=C(c1cc(-c2ccc(Cl)cc2)on1)N1CCN(c2ccccc2)CC1`, the reporter increase was 60.8% (active).

On to `COc1ccccc1-c1nnc(SCC(=O)Nc2ccccc2)o1`, for which the reporter increase was 50.9% (active).

On to `O=C(Nc1ccccc1)Nc1ccc2c(c1)[C@@H]1C[C@@H](CC(=O)N3CCCCC3)O[C@H](CO)[C@@H]1O2`, for which the reporter increase was -0.639%.

`COc1ccc(CN(C)C[C@@H]2OCCCC[C@H](C)Oc3ccc(NS(C)(=O)=O)cc3C(=O)N([C@@H](C)CO)C[C@H]2C)cc1`: the reporter increase is -1.93%.

Consider `O=C(Nc1ccccc1)N1CCN(C2c3ccccc3-c3ccccc32)CC1`, for which the reporter increase is 4.83%.

For the compound `CCNC(=O)C[C@@H]1CC[C@@H]2[C@@H](COc3ccc(NC(=O)c4cccc(C(F)(F)F)c4)cc3C(=O)N2C)O1`, the reporter increase is 3.63%.

For `COc1ccc2c(Cl)c(C(=O)NCc3ccco3)sc2c1`, the reporter increase is 35.4%.

As to `Cc1ccc(S(=O)(=O)N2CCN(C(=O)COC(=O)c3c(C)noc3C)CC2)c(C)c1`, the reporter increase is 0.794%.

In the case of `Cn1c(SCc2nc3ccccc3s2)nnc1-c1ccc2c(c1)OCO2`, the reporter increase is 66.4% (active).

On to `O=C(NC1CCCC1)[C@H]1[C@H](CO)[C@H]2Cn3c(ccc(-c4ccccc4F)c3=O)[C@@H]1N2C(=O)CC1CC1`, for which the reporter increase was -2.95%.

For `CCn1c(SCC(=O)c2ccc(Cl)s2)nnc1-c1cccs1`, the reporter increase is 46% (active).

As to `COc1cccc(C(=O)Nc2nc3ccc(S(C)(=O)=O)cc3s2)c1`, the reporter increase was 50.7% (active).

As for `N#C[C@H]1[C@@H](c2ccc(C3=CCCCC3)cc2)[C@@H](CO)N1C(=O)Cc1ccncc1`, the reporter increase is 2.63%.

For the compound `O=C(COc1cccnc1[N+](=O)[O-])Nc1ccc(Cl)cc1F`, the reporter increase is 43.4% (active).

For `Cn1c(SCC(=O)Nc2nccs2)nnc1-c1cccnc1`, the reporter increase was -5.27%.

On to `CO[C@@H]1CN(C)C(=O)c2cc(NC(=O)c3ccc(F)cc3)ccc2OC[C@H](C)NC[C@@H]1C`, for which the reporter increase is 2.56%.

As to `C[C@@H]1CN([C@@H](C)CO)C(=O)c2cc(NS(=O)(=O)c3ccccc3)ccc2O[C@@H](C)CCCCO[C@H]1CN(C)S(=O)(=O)c1cccs1`, the reporter increase is -5.79%.

Consider `Cc1c(C(=O)N2CCCc3ccccc32)sc2nc(-c3ccccc3)cn12`, for which the reporter increase is 69.3% (active).

Regarding `COc1ccc(/C(N)=N/OC(=O)CCCc2ccccc2)cc1`, the reporter increase is 22.2%.

`Cc1noc(C)c1-c1ccc(C(=O)NCc2ccncc2)c2occc12`: the reporter increase is 8.81%.

`COc1cccc(NC(=O)Nc2ccc3c(c2)C(=O)N(C)C[C@H](OC)[C@@H](C)CN[C@@H](C)CO3)c1`: the reporter increase is 2.37%.

As for `CO[C@H]1CN(C)C(=O)c2ccc(NC(=O)c3cnccn3)cc2OC[C@@H](C)N(C(C)=O)C[C@H]1C`, the reporter increase was -1.77%.

As for `COc1ccc(CN(C)C[C@H]2OCCCC[C@@H](C)Oc3ccc(NS(C)(=O)=O)cc3C(=O)N([C@@H](C)CO)C[C@H]2C)cc1`, the reporter increase was -3.35%.

Turning to `O=C(Nc1ccc2c(c1)OCCO2)C(C1CC1)N1CCC(Cc2ccccc2)CC1` (centres undefined), the reporter increase is -12.5%.

For the compound `Cn1cnc(CCNC(=O)C[C@@H]2CC[C@@H]3[C@H](COC[C@@H](O)CN3C(=O)Nc3ccccc3)O2)c1`, the reporter increase was -3.44%.

Take `COc1ccccc1C(=O)NCCC(=O)NC1=NCCS1`: the reporter increase was 4.18%.

Turning to `O=C(Nc1n[nH]c(C(F)(F)F)n1)c1cccs1`, the reporter increase is -2.17%.

Turning to `CCc1nnc(SCc2cccc(F)c2)nc1CC`, the reporter increase was -1.92%.

For `C[C@H](CO)N1C[C@H](C)[C@@H](CN(C)S(=O)(=O)c2ccc(Cl)cc2)Oc2ccc(NS(C)(=O)=O)cc2CC1=O`, the reporter increase is -2.32%.

`O=C1/C(=C/c2cccs2)CCc2ccccc21`: the reporter increase is 56.4% (active).

With `CO[C@@H]1CC[C@H]2CCN(C)C(=O)C[C@@H](c3ccccc3)CN(C)C(=O)c3cc(C#N)ccc3OC[C@@H]1O2`, the reporter increase was 3.4%.

Consider `CS(=O)(=O)Nc1ccc2c(c1)[C@@H]1C[C@H](CC(=O)NCc3cc(F)ccc3F)O[C@@H](CO)[C@@H]1O2`, for which the reporter increase was 1.97%.

Turning to `COCC#Cc1ccc2c(c1)O[C@H](CN(C)C(=O)C1CCOCC1)[C@@H](C)CN([C@@H](C)CO)S2(=O)=O`, the reporter increase was 5.12%.

In the case of `CCCN(C)C[C@@H]1Oc2ncc(-c3cccc(C(=O)N(C)C)c3)cc2C(=O)N([C@H](C)CO)C[C@@H]1C`, the reporter increase was -6.02%.

For the compound `Cc1ccc(NC(=O)NC2CCCCC2)cc1S(=O)(=O)N1CCOCC1`, the reporter increase was -1.63%.

On to `Cc1cccc(N2C(=O)SC(N(CC(=O)O)c3cccc(C)c3)C2=O)c1` (centres undefined), for which the reporter increase was 51.9% (active).

As to `Cc1ccc(-c2csc(NC(=O)Cc3cccs3)n2)cc1C`, the reporter increase is 48.9% (active).

In the case of `C[C@@H]1CN([C@H](C)CO)C(=O)Cc2cc(NC(=O)CCCN(C)C)ccc2O[C@H]1CN(C)CC1CCCCC1`, the reporter increase was -2.32%.

For `COCCNC(=O)C[C@H]1CC[C@H](NS(=O)(=O)c2ccc(C)cc2)[C@@H](CO)O1`, the reporter increase was -2.1%.

Regarding `C[C@@H]1CN([C@H](C)CO)C(=O)CCCn2cc(nn2)CO[C@@H]1CN(C)Cc1ccc2cccnc2c1`, the reporter increase is -4.13%.

For `CC(C)C#Cc1cnc2c(c1)C(=O)N([C@@H](C)CO)C[C@@H](C)[C@@H](CN(C)C(=O)c1cccc(F)c1)O2`, the reporter increase is 4.18%.

As to `C=CCn1nc(C(=O)OCC)cc1-c1sc(NC(=O)c2ccccc2)nc1C`, the reporter increase was 4.24%.

For `CS(=O)(=O)Nc1ccc2c(c1)[C@H]1C[C@H](CC(=O)NCc3ccc(Oc4ccccc4)cc3)O[C@H](CO)[C@H]1O2`, the reporter increase is 7.43%.

Turning to `COCC(=O)Nc1ccc2c(c1)C(=O)N(C)C[C@@H](OC)[C@H](C)CN(C(=O)c1ccccn1)[C@@H](C)CO2`, the reporter increase was 4.23%.

As to `CC(C)Nc1nnc(SCC(=O)/C=C2\N(C)c3ccccc3C2(C)C)s1`, the reporter increase is -0.0975%.

As to `C[C@@H]1CN([C@@H](C)CO)C(=O)Cc2cc(NS(=O)(=O)c3cccs3)ccc2O[C@H]1CN(C)S(=O)(=O)c1ccc(F)cc1`, the reporter increase was -3.47%.

Regarding `O=C(Nc1ccon1)c1nc[nH]c1C(=O)NCc1ccccc1`, the reporter increase was -6.72%.

As to `CCn1nccc1C(=O)Nc1ccc(Cl)c(Cl)c1`, the reporter increase is 61.9% (active).

As to `COc1ccc(Cc2nnc(NC(=O)c3cc(OC)c(OC)c(OC)c3)s2)cc1OC`, the reporter increase was -8.39%.

For `O=C(CN1CCOCC1)N[C@@H]1CC[C@@H](CCNC(=O)C2CCCCC2)O[C@@H]1CO`, the reporter increase is 0.276%.

Consider `C[C@@H]1CCCCO[C@H](CN(C)Cc2ccc3c(c2)OCO3)[C@@H](C)CN([C@H](C)CO)C(=O)c2cc(N(C)C)ccc2O1`, for which the reporter increase was 0.519%.

Regarding `CCCn1c(C)cc(/C=C(\C#N)C(=O)OCC(=O)Nc2cc(OC)c(OC)c(OC)c2)c1C`, the reporter increase was 61.6% (active).

Take `O=C(Nc1cccc([N+](=O)[O-])c1)N1CCc2ccccc2C1`: the reporter increase was 45.9% (active).

With `COC(=O)CCc1sc(Nc2ccc(Br)cc2)nc1-c1ccc(OC)cc1`, the reporter increase is 3.71%.

Take `COc1cccc(NC(=O)COC(=O)/C=C/c2ccco2)c1`: the reporter increase was -3.7%.

As for `COc1ccc(-c2ccc([C@@H]3[C@@H](CO)N4CCCCN(C(=O)NC(C)C)C[C@H]34)cc2)cc1`, the reporter increase is -0.595%.

On to `O=C(CSc1nc2ccccc2c(=O)n1-c1ccc(F)cc1)NC1CC1`, for which the reporter increase is -5.85%.
